Screens (PubChem BioAssay)
Hits are enriched below; roughly 9.2% of the tested compounds scored in any of these assays.
ELG1 DNA repair = inhibitors of ELG1-dependent DNA repair in HEK293T cells; HEK293T ELG1-luciferase reporter, luminescence, 16 h; DNA damage induced by 5-fluorouridine; Potency, µM (top dose mostly 46.1 µM), for inactives: top-dose activity change, negative = inhibition, hits mostly inhibitors; hit rate 2.3% among 330,000; AID 504467; further: on the % scale 0 is the no-effect control and ±100 the full control effect; nearly all actives have a fitted effect of over 55% in size
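Luminescence from the luciferase reporter, measured 30 min after ONE-Glo reagent at room temperature, was the read-out. Beforehand, 2,000 cells per well were exposed for 16 hr at 37 °C to 5-fluorouridine together with compound or vehicle.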
NPC1 promoter act = activators of NPC1 promoter; hit rate 2.4% among 320,000; Huh7 NPC1 promoter luciferase reporter, 24 h; AID 485313; Potency, µM (highest dose often 9.22 µM), inactives show at the highest dose activation, hits mostly activators; further: % of control where 0% means no effect; nearly all actives have a fitted effect of over 60% in size
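Luminescence read-out of NPC1 promoter-driven luciferase in stably transfected Huh7 cells; compounds delivered in DMSO and left 24 h at 37C, 5% CO2, qHTS titration format.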
ELG1 genotox = genotoxicity induction in ELG1-luciferase HEK293T cells | AID 504466 | hit rate 1.3% among 330,000 | HEK293T ELG1-luciferase reporter, luminescence, 16 h | Potency, µM (top dose mostly 46 µM), without a hit: top-dose activity change, positive = activation, usual class: activators; further: % of control where 0% means no effect; nearly all actives have a fitted effect of over 60% in size
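Reporter readout depends on ELG1 protein level, which increases with genetic stress. After 16 hr compound exposure at 37 °C, luciferase activity was quantified using ONE-Glo.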
FLuc modulator = counter-screen for miR-21 project: firefly luciferase inhibitors or activators. P08659. purified FLuc, Km substrates, luminescence inhibition. Potency, µM (top dose mostly 57.5 µM), inactives show at the highest dose activity change, negative = inhibition, actives largely listed as inhibitors. hit rate 6.9% among 360,000. AID 588342;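 further: plate controls were vehicle for no effect and reference inhibitor for full effect; nearly all actives have a fitted effect of over 55% in size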
Target sequence (P08659 whole entry, looked up): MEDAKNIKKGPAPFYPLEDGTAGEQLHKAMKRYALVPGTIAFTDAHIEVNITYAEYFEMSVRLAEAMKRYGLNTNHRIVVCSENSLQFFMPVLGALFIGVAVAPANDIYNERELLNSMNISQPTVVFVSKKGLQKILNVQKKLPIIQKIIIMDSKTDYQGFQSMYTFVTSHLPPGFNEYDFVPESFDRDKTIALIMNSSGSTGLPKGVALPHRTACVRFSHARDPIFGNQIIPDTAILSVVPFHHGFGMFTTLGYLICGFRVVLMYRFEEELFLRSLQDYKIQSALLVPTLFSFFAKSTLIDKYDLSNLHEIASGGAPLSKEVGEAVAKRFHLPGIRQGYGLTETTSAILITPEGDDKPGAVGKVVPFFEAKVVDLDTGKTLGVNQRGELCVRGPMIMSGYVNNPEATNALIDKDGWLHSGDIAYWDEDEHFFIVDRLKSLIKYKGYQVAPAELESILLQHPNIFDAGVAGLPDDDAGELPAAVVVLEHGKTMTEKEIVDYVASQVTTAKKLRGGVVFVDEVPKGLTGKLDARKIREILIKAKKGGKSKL
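Purified P. pyralis luciferase (10nM final) with 10uM D-luciferin and 10uM ATP (Km levels) in 50mM Tris acetate pH 7.5, 10mM Mg acetate, 0.01% Tween-20, 0.05% BSA; qHTS 6-point titration, ~60 µM downward; luminescence read.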
SMN2 splice enh = increases expression of the SMN2 splice variant; Potency, µM (highest dose often 46.1 µM), for inactives: top-dose activity change, positive = activation, hits mostly activators; HEK293 SMN2-luciferase splicing reporter, luminescence, 30-36 h; AID 1458; hit rate 2.8% among 210,000; further: % of control where 0% means no effect; nearly all actives have a fitted effect of over 55% in size
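HEK293 cells carry an SMN2 […]–luciferase reporter in which exon 7 inclusion puts luciferase in frame. Cells were plated 10-12 h before compound addition, then incubated 30-36 h at 37C. ONE-Glo luminescence was read; sodium butyrate at 4.5 mM final served as control.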
Rab9 promoter act = activates the Rab9 promoter; Huh7 Rab9 promoter-luciferase reporter, luminescence, 24 h; AID 485297; Potency, µM (top dose mostly 9.22 µM), without a hit: at the highest dose activation, negative = inhibition, hits mostly activators; hit rate 2.8% among 320,000; further: % of control where 0% means no effect; nearly all actives have a fitted effect of over 60% in size
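Using Huh7 cells stably transfected with Rab9 promoter–luciferase, compounds were incubated 24 h at 37 °C, 5% CO2; luciferase luminescence was read 10 min after reagent addition.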
The depositor's hits bear a star; u = inconclusive; x = no result given; [ ] = another dose, or the depositor's remark. The call rests on the fitted dose curve; in most records, active means well fitted curve in the direction sought with a large enough effect; inconclusive means small, poorly fitted or top-dose-only effect, or another doubt; inactive means no such curve, though single readings can be large; an effect the other way counts as inactive or inconclusive. Potency means the concentration at half of the fitted maximal effect.

SMILES	ELG1 DNA repair	NPC1 promoter act	ELG1 genotox	FLuc modulator	SMN2 splice enh	Rab9 promoter act
OC(COc1ccc2cc(Br)ccc2c1)CN1CCN(c2ccccn2)CC1 (stereo not drawn)	13.8%	-5.2%	u	-5.5%	x	-5.3%
Oc1ccc(-c2nnc(-c3ccc(O)cc3)nn2)cc1	u	3.16µM*	18.4%	2.69µM*	14.1µM*	3.98µM*
CCOC(=O)Nc1ccc2c(CNC(C)c3ccccc3OC)cc(=O)oc2c1 (stereo not drawn)	2.8%	-0.8%	-34.2%	1.5%	x	-9.1%
C=CCc1cccc(/C=N/NC(=O)c2ccc3nc[nH]c3c2)c1O	u	-42.2%	u	16.9µM*	x	-49.5%
Cc1ccc(NC(=O)CCC(=O)c2cccs2)c(Br)c1	u	u	u	u	x	3.55µM*
N/C(=N\O)c1ccc(NC(=O)c2cccs2)cc1	u	u	u	16.9µM*	27.2%	3.55µM*
O=C(NCc1ccco1)c1c2c(nc3ccccc13)CCC2	-5.2%	-3.8%	0.6%	-17.7%	-12.2%	-5.2%
C/C(=N/NC(=O)c1ccc(Br)s1)c1cccnc1	u	27.6%	10.5%	15.1µM*	x	u
CCc1nn2c(=O)cc(COC(=O)C(CC)c3ccccc3)nc2s1 (stereo not drawn)	x	x	x	5.4%	x	x
C/C(=N/NC(=O)c1ccc(Br)s1)c1ccncc1	u	u	10.2%	u	x	22.8%
CCOc1ccc(N(CC(=O)NCc2ccco2)C(=O)CCC(=O)Nc2nccs2)cc1	1.4%	-1.9%	0.1%	-0.4%	x	4.0%
O=C(COc1ccc([N+](=O)[O-])cc1)Nc1cccnc1	4.2%	-0.7%	-2.2%	-10.7%	x	2.0%
CC1(C)c2cc(Cl)ccc2-n2c1cc(O)c(-c1ccccc1)c2=O	10.5%	-3.7%	2.5%	u	x	-2.2%
CC(C)(C)OC(=O)N/N=C\c1ccc(OC(=O)c2ccco2)cc1	u	u	u	2.0%	u	3.98µM*
O=c1c2c3c(sc2ncn1/N=C/c1ccco1)CCCC3	21.2%	10.3%	6.6%	0.4%[2.3 µM]	u	8.7%
CC(=O)Nc1ccc(S(=O)(=O)N2CCN(CC(O)COc3ccc4ccccc4c3)CC2)cc1 (stereo not drawn)	-20.1%	-2.2%	-6.3%	1.8%	x	-5.6%
COc1ccc(Cl)cc1NC(=O)CCc1nnc2ccc(N3CCC4(CC3)OCCO4)nn12	22.7%	-0.3%	2.2%	0.5%	x	0.1%
CCN(CC(=O)NC1CCS(=O)(=O)C1)c1ccc([N+](=O)[O-])cc1C#N (stereo not drawn)	11.7%	2.9%	0.3%	x	x	-4.4%
Nc1ccc2oc(-c3ccccc3Br)nc2c1	x	x	x	3.38µM*	12.6µM*	x
O=C(Nc1cccs1)Nc1ccccc1Cl	24.9%	14.0%	u	26.9µM*	-56.5%	21.6%
COc1ccc(-c2ccc3ccccc3n2)cc1OC	u	2.24µM*	4.11µM*	10.7µM*	14.1µM*	2µM*
CC(C)Oc1cccc(C(=O)C2CCCN(S(C)(=O)=O)C2)c1 (stereo not drawn)	4.9%	-1.9%	0.5%	-9.9%	x	-4.4%
CC(=O)c1cccc(NC(=O)c2cnn3ccccc23)c1	u	5.01µM*	11.6µM*	12µM*	x	3.16µM*
O=C(NNC1=Nc2ccccc2SC1)c1ccccc1F	5.8µM*	-6.0%	-5.2%	u	x	-13.5%
c1ccc(-c2cccc(N3CC[C@@]4(CCCNC4)C3)c2)cc1	x	x	x	x	-15.0%	x
SMILES	ELG1 DNA repair	NPC1 promoter act	ELG1 genotox	FLuc modulator	SMN2 splice enh	Rab9 promoter act
Cc1cc(C(=O)N/N=C/c2sccc2C)no1	u	6.2%	10.6%	u	u	9.3%
N/C(=N\OCC(=O)Nc1ccccc1)c1nonc1N	u	-4.9%	3.9%	-13.3%	23.0%	-5.6%
Cc1cc(OCC(=O)Nc2cccc(S(=O)(=O)N3CCCC3)c2)ccc1Cl	u	0.9%	-6.1%	u	x	-10.2%
CC(=O)Oc1ccc2nc(-c3ccco3)oc(=O)c2c1	-4.8%	-3.0%	-3.3%	12µM*	x	-0.3%
O=C(NCC(c1ccco1)S(=O)(=O)c1cccs1)c1ccc(F)c(F)c1 (stereo not drawn)	x	x	x	3.7%	x	x
CCN1CCN(C(=O)/C=C/c2c(F)cccc2Cl)CC1	2.0%	-1.8%	4.0%	-0.2%	11.1%	-3.0%
CCOC(=O)c1c(C)n(C)c2ccc(OCC(O)Cn3nc(C)c(Br)c3C)cc12 (stereo not drawn)	20.6µM*	-0.6%	-9.3%	-10.2%	3.3%	0.4%
O=C(Nc1ccc(NC(=O)c2cccs2)cn1)c1ccccc1	u	2.24µM*	u	5.36µM*	15.8µM*	1.12µM*
Cc1cc(N2CCN(c3ccccc3)CC2)n2cc(-c3ccccc3)nc2n1	u	1.4%	-4.5%	23.9µM*	-10.1%	0.7%
Cc1cc(C)cc(OCC(=O)Nc2cccc(-c3nnc(-c4ccco4)o3)c2)c1	20.6µM*	11.4%	-50.2%	1.4%	13.3%	-2.2%
COC(=O)Cc1ccc(NC(=O)c2cccs2)cc1	u	u	15.1%	21.3µM*	11.2µM*	2.82µM*
CC(C)(C)c1cc(C(=O)N/N=C/c2ccco2)n[nH]1	u	u	12.9%	13.5µM*	u	u
